Source: PubChem BioAssay AID504834 (National Center for Advancing Translational Sciences (NCATS), 2011)
Among all 320,000 compounds or so, about 22,000 (6.9%) were called active. Roughly 27% stayed inconclusive and do not appear here. The call rests on the fitted dose curve; in most records, active means well fitted inhibition curve with a large enough effect; inconclusive means small, poorly fitted or top-dose-only effect, or another doubt; inactive means no such curve, though single readings can be large or run the other way. The list comes from a sample in which actives are over-represented; it also holds similar structures and randomly drawn compounds. Entries that show only a call come without a potency.

Test: Primary qHTS for delayed death inhibitors of the malarial parasite plastid, 96 hour incubation
Conditions: P. falciparum luciferase reporter growth; series mostly up to 28.7 µM
In short: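 Plates of compound plus infected erythrocytes (2% hematocrit, 0.05% parasitemia final) incubate 96 hours, 37 C, 5% CO2. Detection reagent added; reduced luminescence from the parasites' luciferase reporter flags inhibition.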
Potency means the concentration at half of the fitted maximal effect.

| Compound | Potency |
| --- | --- |
| O=C(Nc1ccc(S(=O)(=O)Nc2nccs2)cc1)c1cc(=O)[nH]c2ccccc12 | inactive |
| CCOc1cc(N2CCOCC2)c(OCC)cc1NC(=O)COc1cccc2cccnc12 | 9.28 µM (active) |
| NC(=O)NC(CC(=O)NNC(=O)c1ccccn1)c1ccc(Cl)cc1 (centres undefined) | inactive |
| O=[N+]([O-])c1cc(S(=O)(=O)CCCN2CCOCC2)ccc1F | 10.4 µM (active) |
| CCN(CC)S(=O)(=O)c1ccc(OC)c(NC(=O)CCc2c(C)noc2C)c1 | inactive |
| CCCCN(C(=O)C(CCSC)N1C(=O)c2ccccc2C1=O)c1c(N)n(CCC)c(=O)[nH]c1=O (centres undefined) | inactive |
| COc1cc(C(=S)N2CCOCC2)ccc1O | inactive |
| Cc1cccc2cc(CN(Cc3cccs3)C(=S)NCc3ccco3)c(=O)[nH]c12 | inactive |
| N#CCCN(C(=O)COC(=O)c1ccc(S(=O)(=O)N2CCCCCC2)cc1)c1ccccc1 | inactive |
| CCC(C)CCN1CCN=C1N(C)C (centres undefined) | inactive |
| O=C(COC(=O)CNC(=O)C1CCCCC1)NCc1ccccc1 | inactive |
| O=C1c2ccccc2C(Nc2ccc3c(c2)OCCO3)N1Cc1ccco1 (centres undefined) | 4.65 µM (active) |
| O=C(COC(=O)c1cccc(Cl)c1)Nc1ccc2[nH]c(=O)[nH]c2c1 | inactive |
| CCOc1cc(N2CCOCC2)c(OCC)cc1NC(=O)COc1cccc(Cl)c1 | inactive |
| CCCCN(C(=O)c1nn(C)c(=O)c2ccccc12)c1c(N)n(CCC)c(=O)[nH]c1=O | inactive |
| COc1ccc2ccccc2c1/C=N/NC(=O)c1cc(C)[nH]n1 | inactive |
| Cc1ccc(S(=O)(=O)c2nc(NCCCn3ccnc3)sc2Cl)cc1 | 6.57 µM (active) |
| O=C(CSCc1ccccc1)Nc1ccccc1 | inactive |
| Nc1ccc2nn(-c3ccc(Cl)cc3)nc2c1 | inactive |
| CCc1cccc(C)c1NC(=O)COC(=O)CC1CCCC1 | inactive |
| C=CCN(C(=O)Nc1ccc2c(c1)nc(C)n2C)c1ccccc1 | inactive |
| CC1=CCC2C(=O)N(c3cccc(C(=O)NC(C)c4ccccc4)c3)C(=O)C2C1 (centres undefined) | inactive |
| O=C1N=C(N2CCCC2)S/C1=C\c1cccc(Br)c1 | inactive |
| CCOc1ccc(S(=O)(=O)N2CCCC(C(=O)N3CCC(C(N)=O)CC3)C2)cc1Cl (centres undefined) | inactive |
| CC(C)[C@H](NC(=O)N1CCn2c1nc1ccccc12)C(=O)NC1CC1 | inactive |
| COc1ccccc1CNC(=O)Cn1cc2c(n1)CCCC2 | inactive |
| COc1ccc(S(=O)(=O)N(CC(=O)N/N=C/c2ccc(C(=O)O)cc2)Cc2ccccc2)cc1OC | inactive |

| Compound | Potency |
| --- | --- |
| COc1ccc(-c2csc(Nc3ccccn3)n2)cc1 | inactive |
| C=CCn1c(CCc2ccc(OC(C)C)cc2)n[nH]c1=S | inactive |
| CNc1nc2c(C)cccn2c(=O)c1C=Nc1ccc(OC)cc1 | inactive |
| CCOc1ccccc1-c1cc(C(=O)N/N=C(\C)c2cccnc2)c2ccccc2n1 | inactive |
| CCCn1c(C(Cc2ccccc2)NC(=O)COC)nc2ccccc21 (centres undefined) | inactive |
| Cc1ccc(OCc2nc3ccccc3n2C)cc1 | inactive |
| COc1cccc(C(=O)OCC(=O)c2[nH]c(C)c(C(C)=O)c2C)c1 | inactive |
| CC1CN(S(=O)(=O)c2cccc(C(F)(F)F)c2)CN1C(=O)N1CCOCC1 (centres undefined) | inactive |
| CCOC(=O)C1CCN(S(=O)(=O)c2ccc3c(c2)N(C)C(=O)CC(=O)N3C)CC1 | inactive |
| Cc1ccc(C(=O)O/N=C(\N)c2ccccn2)cc1Cl | inactive |
| COCC1CCCN(C(=O)c2ccc3oc(C(C)C)nc3c2)C1 (centres undefined) | inactive |
| CCC(C)n1c(-c2cc(OC)c(OC)c(OC)c2)nc2nc3ccccc3nc21 (centres undefined) | 5.86 µM (active) |
| Cc1nc2ccccc2n1CC(=O)N/N=C/c1cccs1 | 2.33 µM (active) |
| COc1cccc(NC(=O)CN(C)C(=O)/C=C/c2cn(-c3ccccc3)nc2-c2cccs2)c1 | inactive |
| Cc1ccc2occ(/C=N/NC(=O)c3ccccc3C)c(=O)c2c1 | 11.7 µM (active) |
| CC(C)(C)c1ccc(C(=O)N2CCC(C(=O)N3CCCCC3)CC2)cc1 | inactive |
| COc1cccc(C2CC(c3ccccc3)=NN2S(=O)(=O)c2ccccc2)c1OC (centres undefined) | inactive |
| O=C(CSc1ncccn1)N1CCCC1 | inactive |
| CCN(CC)C(=O)C(=O)c1cn(CC(=O)NCc2ccc3c(c2)OCO3)c2ccccc12 | inactive |
| CSc1n[nH]c(=S)n1N | inactive |
| O=C(Nc1cccc(C(F)(F)F)c1)c1cc(Br)cc(Br)c1O | 15.1 µM (active) |
| Cc1oc2c(c1C(=O)N1CCOCC1)C(=O)c1ccccc1C2=O | 0.828 µM (active) |
| Cc1cccc(Nc2nc3c(S(=O)(=O)c4ccccc4)nnn3c3ccccc23)c1C | 0.465 µM (active) |
| COc1cccc(CN(C)CC(O)COC(c2ccccc2)c2ccccc2C)c1 (centres undefined) | 5.86 µM (active) |
| C/C(=N\Nc1nncc2ccccc12)c1ccc(Cl)c([N+](=O)[O-])c1 | inactive |
| COCc1c(C(=O)OCC(=O)Nc2ccc(OC(F)F)cc2)oc2ccccc12 | inactive |
| COc1ccccc1N1CCN(S(=O)(=O)c2ccc(Cl)cc2)CC1 | inactive |

| Compound | Potency |
| --- | --- |
| O=C(Nc1cccc(F)c1)NC1CCCCCCC1 | inactive |
| C#CCOCCOCCOCCNc1nc(N2CCN(C(=O)[C@H](C(C)C)n3cc(CCO)nn3)CC2)nc(N2CCN(C(=O)[C@H](C(C)C)n3cc(CCO)nn3)CC2)n1 | inactive |
| O=C(Cn1nc([N+](=O)[O-])nc1Br)NC1CCCCC1 | inactive |
| CC(=O)Nc1ccc(-c2nc3ccccc3o2)cc1 | inactive |
| CCOC(=O)C1CCN(S(=O)(=O)c2c(C)noc2C)CC1 | inactive |
| Oc1ccc(Cl)c2c1CCC2 | inactive |
| O=C(O)Cc1sc(-c2ccc(C(=O)O)cc2)nc1-c1ccccc1 | inactive |
| COc1cccc(CNS(=O)(=O)c2ccc3c(c2)CC(C)N3C(=O)C2CCC2)c1 (centres undefined) | inactive |
| CCCN1C(=O)C(Cc2nc3ccccc3c(=O)n2-c2ccccc2)c2cc(C)ccc21 (centres undefined) | 6.57 µM (active) |
| COc1ccc(C(C)=O)cc1COc1ccc(Cl)c(C)c1 | inactive |
| O=C(/C=C/c1ccc(Cl)c([N+](=O)[O-])c1)c1ccc(O)cc1 | 9.28 µM (active) |
| CCOC(=O)Cc1csc(NC(=O)CSc2nnc(-c3cccnc3)n2Cc2ccco2)n1 | inactive |
| COc1ccccc1OCCNC(=O)C(CCSC)NC(=O)COc1ccccc1 (centres undefined) | inactive |
| O=C(NCCCN1CCOCC1)c1cc(-c2cccc(O)c2)on1 | inactive |
| CC1C(=O)N(Cc2ccccc2)c2ccccc2N1C(=O)c1ccccc1 (centres undefined) | inactive |
| N#Cc1cccc(OC(=O)c2ccc3c(=O)n4c(nc3c2)CCC4)c1 | inactive |
| NS(=O)(=O)c1ccc(NC(=S)NC(=O)c2cccc(Br)c2)cc1 | 13.1 µM (active) |
| Cc1ccn2c(=O)nc(SCC(=O)NCc3ccc4c(c3)OCO4)nc2c1 | inactive |
| CCc1cccc(NC(=O)C2CCCN(S(=O)(=O)c3ccc4[nH]c(=O)ccc4c3)C2)c1 (centres undefined) | inactive |
| COc1cc(C(=O)OCC(=O)N(CC(C)C)C2CCS(=O)(=O)C2)ccc1OCC(C)C (centres undefined) | inactive |
| CC(C(=O)NCCc1ccc(S(N)(=O)=O)cc1)N1C(=O)CC(C)(C)Sc2ccccc21 (centres undefined) | inactive |
| CCN(CC)CCn1c2c(c(SCC(=O)Nc3ccc(C(C)C)cc3)nc1=O)CCC2 | 4.15 µM (active) |
| CC1(C)O[C@@H]2[C@H](O1)[C@@H](COS(=O)(=O)O)O[C@H]2n1cnc2c(=O)[nH]cnc21 | inactive |
| O=C(CSc1nc2ccccc2[nH]1)Nc1nc(-c2ccccc2)c(-c2ccccc2)o1 | 13.1 µM (active) |
| COC(=O)CN1C(=O)C(C)(C)Oc2ccc(C(=O)Nc3cccc(OC)c3)cc21 | inactive |
